# Source: PubChem
# The list is not random: actives were taken first. Their share in the collection is about 12%.
# Sm TGR inh: inhibitors of Schistosoma mansoni thioredoxin glutathione reductase. Q962Y6. purified TGR, DTNB reduction, TNB absorbance 405 nm. Potency, µM (series often up to 114 µM), for inactives: at the top dose activity change, negative = inhibition, hits mostly inhibitors. hit rate 3% among 360,000. AID 485364; further: on the % scale 0 is the no-effect control and ±100 the full control effect; nearly all actives have a fitted effect of over 60% in size
#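 Kinetic colorimetric format: TGR-catalysed, NADPH-driven DTNB reduction monitored via TNB absorbance. Enzyme dispensed at 20 nM; compound exposure 15 min at room temperature before reaction start.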
# SARS PLP yeast: blocks SARS-CoV papain-like protease in a yeast assay. S. cerevisiae expressing SARS-CoV PLpro, growth rescue. Potency, µM (top dose mostly 32.9 µM), for the others: at the highest dose activity, positive = growth rescue, actives largely listed as activators. hit rate 0.19% among 330,000. AID 485353; calls by dose curve; further: 0% is about no effect; nearly all actives have a fitted effect of over 55% in size
# Pf growth 96h: P. falciparum growth inhibition at 96 hours; P. falciparum luciferase reporter growth, 96 h; Potency, µM (doses to about 28.7 µM), for the others: at the top dose activity change, negative = inhibition, most hits filed as inhibitors; hit rate 6.9% among 320,000; AID 504834; further: on the % scale 0 is the no-effect control and ±100 the full control effect
#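 Luminescence readout: decreased luciferase signal marks inhibited growth of reporter-expressing P. falciparum in infected red cells (2% hematocrit, 0.05% parasitemia final), exposed to compound two generations (96 h, 37 C, 5% CO2).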
# AmpC detergent: inhibitors of E. coli AmpC beta-lactamase with detergent; P00811; AmpC hydrolysis of nitrocefin, absorbance 480 nm, 0.01% Triton; Potency, µM (series often up to 114 µM), without a hit: top-dose activity change, negative = inhibition, hits mostly inhibitors; hit rate 0.041% among 370,000; AID 485294;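 further: 0% = no-compound wells and -100% = no-enzyme wells; nearly all actives have a fitted effect of over 25% in size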
# Target sequence (P00811 whole entry, looked up): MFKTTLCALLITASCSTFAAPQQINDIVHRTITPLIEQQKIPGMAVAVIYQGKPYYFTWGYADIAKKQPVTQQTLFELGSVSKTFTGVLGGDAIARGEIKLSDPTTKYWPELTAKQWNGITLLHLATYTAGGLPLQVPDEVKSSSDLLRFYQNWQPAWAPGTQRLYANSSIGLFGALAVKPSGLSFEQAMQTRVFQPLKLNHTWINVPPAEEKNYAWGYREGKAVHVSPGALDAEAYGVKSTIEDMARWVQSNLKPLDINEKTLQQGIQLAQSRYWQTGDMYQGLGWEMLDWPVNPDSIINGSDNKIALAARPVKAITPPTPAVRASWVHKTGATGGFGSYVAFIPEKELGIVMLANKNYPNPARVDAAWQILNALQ
#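 20 mM phosphate pH 7.0 + 0.01% (detergent screen) or 0.0001% Triton X-100; 5.3 nM AmpC reagent; cpd preinc 15 min RT; nitrocefin (800 uM stock) to start; A480 q20 s × 4 min; Activity was normalised to no-enzyme and no-compound control wells.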
# AmpC inh no detg: inhibitors of E. coli AmpC beta-lactamase without detergent | P00811 | AmpC nitrocefin hydrolysis, absorbance 480 nm, 0.0001% Triton | Potency, µM (titrated, usually from 57.1 µM), inactives show top-dose activity change, negative = inhibition, most hits filed as inhibitors | hit rate 0.52% among 330,000 | AID 485341;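 further: plate controls were no compound for no effect and no enzyme for full effect; nearly all actives have a fitted effect of over 20% in size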
#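 20 mM phosphate pH 7.0 + 0.01% (detergent screen) or 0.0001% Triton X-100; 5.3 nM AmpC reagent; cpd preinc 15 min RT; nitrocefin (800 uM stock) to start; A480 q20 s × 4 min; Activity was normalised to no-enzyme and no-compound control wells.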
# Pf growth 48h: P. falciparum growth inhibition at 48 hours (one generation); hit rate 5.9% among 310,000; Potency, µM (doses to about 28.7 µM), without a hit: at the top dose activity change, negative = inhibition, usual class: inhibitors; P. falciparum luciferase growth in erythrocytes, 48 h; further: on the % scale 0 is the no-effect control and ±100 the full control effect
#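 Erythrocytes infected with P. falciparum carrying an integrated firefly luciferase reporter (2% hematocrit, 0.1% parasitemia final) were exposed to compounds in RPMI 1640 with 0.5% Albumax at 37 C, 5% CO2. Growth inhibition was scored as reduced luminescence.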
# * = called active by the depositor; ? = inconclusive; . = no result shown; [ ] = remark or other dose. Unless noted, the call rests on the fitted dose curve; in most records, active means well fitted curve in the direction sought with a large enough effect; inconclusive means small, poorly fitted or top-dose-only effect, or another doubt; inactive means no such curve, though single readings can be large; an effect the other way counts as inactive or inconclusive. Potency means the concentration at half of the fitted maximal effect.
SMILES,Sm TGR inh,SARS PLP yeast,Pf growth 96h,AmpC detergent,AmpC inh no detg,Pf growth 48h
Cc1nc(NC(=O)COC(=O)[C@@H](NC(=O)c2ccco2)C(C)C)c(Cl)cc1Cl,.,1%,.,.,-18%,.
O=C(NNC(=O)c1cc2ccccc2cc1O)Nc1ccccc1F,-27%,1%,30%,-3%,18µM*,?
CC(=O)Oc1ccc(N2C(=O)CC(N3CCOCC3)C2=O)cc1 (stereo not drawn),22µM*,-2%,.,-13%,-10%,-8%
COc1cc([N+](=O)[O-])ccc1NC(=O)CN1CCOCC1,-16%,0%,40%,-3%,-11%,?
Cc1ccc(C)c(N2CCN(C(=O)C3CCCN(S(=O)(=O)c4ccc5c(c4)oc(=O)n5C)C3)CC2)c1 (stereo not drawn),-1%,.,.,11%,.,.
Cc1ccc(Cl)cc1NS(=O)(=O)c1ccc2oc(=O)ccc2c1,-2%,-10%,?,1%,-35%,0%
Cc1ccc(OCCNC(=O)CNC(=O)c2ccc3c(c2)OCO3)cc1,2%,1%,15%,-15%,-3%,11%
O=C(c1cccs1)N1CCCC(N2CCN(c3cccc(C(F)(F)F)c3)CC2)C1 (stereo not drawn),-10%,1%,-13%,-1%,143%,?
O=C(c1ccco1)N1CCN(CCCCN2C(=O)c3ccccc3C2=O)CC1,-12%,2%,122%,2%,53%,12%
COCCNC(=O)C(NC(=O)C1CCCCC1)C12CC3CC(CC(C3)C1)C2 (stereo not drawn),21%,1%,1.5µM*,0%,-10%,?
CCCC1=C(C(=O)OCC)C(c2c(C)nn(-c3ccccc3)c2Cl)C(C#N)=C(N)O1 (stereo not drawn),?,.,?,-6%,.,55%
C#CCOCCOCCOCCNc1nc(N2CCN(C(=O)C(Cc3cc4ccccc4[nH]3)n3cc(C(N)C(C)CC)nn3)CC2)nc(N2CCN(C(=O)C(Cc3cc4ccccc4[nH]3)n3cc(C(N)C(C)CC)nn3)CC2)n1 (stereo not drawn),-35%,-2%,4.1µM*,-4%,179%,?
Cc1ccccc1Oc1nc(-c2ccccn2)nc2ccccc12,-20%,-4%,0.93µM*,-3%,61%,1.9µM*
CSc1cccc(NC(=O)Cn2nnc(C(=O)NCCc3ccccc3)c2N)c1,2%,.,.,1%,.,.
CCCCN(C(=O)CN1CC(C)OC(C)C1)c1c(N)n(CC(C)C)c(=O)[nH]c1=O (stereo not drawn),-10%,30%,-14%,-1%,-8%,8%
O=C(c1cnc(N2CCOCC2)c2ccccc12)N1CCN(c2ccccc2)CC1,-5%,.,.,0%,.,.
COc1ccc(CN2CCN(CCSc3ccc(C)cc3)CC2)c(OC)c1OC,-3%,-6%,13%,?,79%,1%
O=C1C(=O)N(C2CCS(=O)(=O)C2)C(c2cccc(O)c2)/C1=C(/O)c1ccc(Cl)cc1 (stereo not drawn),56µM*,0%,21%,1%,-14%,25%
Oc1ccc(N=Cc2ccc(O)c(O)c2)cc1,22µM*,-12%,6%,-14%,-49%,?
COc1ccc(CN2C(=O)NC(=O)/C(=C\c3cc(OC)c(OC)c(OC)c3)C2=O)cc1,13µM*,0%,-3%,?,-13%,3%
CC/C(=N\NC(=S)Nc1cccc(C)c1)c1ccccc1,.,-1%,?,15%,-31%,9.3µM*
COc1ccc(CC(=O)N2CCc3ccccc3C2)cc1,-8%,1%,8.3µM*,0%,-5%,12%
COc1ccc(OC)c(Nc2cc(C(=O)NCCCN3CCOCC3)c3ccccc3n2)c1,-17%,3%,.,-5%,156%,?
COc1ccccc1CN(Cc1cc2c(C)ccc(C)c2[nH]c1=O)Cc1nnnn1Cc1ccco1,45µM*,0%,.,4%,-6%,4.7µM*
CCOC(=O)c1cnn(-c2c(Cc3ccccc3)c(C)nc3c(-c4ccccc4)c(C)nn23)c1N,0%,-23%,.,-8%,-26%,12µM*
SMILES,Sm TGR inh,SARS PLP yeast,Pf growth 96h,AmpC detergent,AmpC inh no detg,Pf growth 48h
COc1ccc(Nc2nc(N)c([N+](=O)[O-])c(N3CCOCC3)n2)cc1,1%,0%,?,0%,-35%,?
Cc1nc(-c2cccc(NC(=O)Nc3ccc([N+](=O)[O-])cc3)c2)no1,8%,.,.,0%,.,.
Cc1cc(SCC(=O)Nc2ccc3[nH]c(=O)[nH]c3c2)nc2ccccc12,.,-1%,.,.,-5%,.
O=C(Nc1ccc(Cl)c(S(=O)(=O)N2CCCCC2)c1)c1cccnc1,2%,-3%,?,-3%,-7%,12µM*
CC(C)CCn1c(SCC(=O)NC2CCS(=O)(=O)C2)nc2cc(Cl)ccc2c1=O (stereo not drawn),-6%,0%,-1%,?,4%,-26%
Cc1cc(C)cc(N(CCC#N)C(=O)CSC2=Nc3ccccc3C3CC=NN23)c1 (stereo not drawn),-6%,-5%,12µM*,?,90%,13µM*
COc1ccc(S(=O)(=O)N2CCCCC2)cc1NC(=O)CNc1ccccc1N1CCCC1=O,7%,1%,?,6%,169%,?
CC(C)N1CCC(=NNc2ccc(S(=O)(=O)N3CCOCC3)cc2[N+](=O)[O-])CC1,35µM*,-18%,99%,?,4%,-17%
Cc1cccc(NC(=O)NNC(=O)c2ccccn2)c1,.,-6%,.,.,-24%,.
CCn1c(SCC(=O)N/N=C/C=C\c2ccco2)nc2ccccc21,22µM*,11%,-13%,?,-30%,19%
O=C(NCc1ccc(Cl)cc1)C(=O)NCC(c1ccco1)S(=O)(=O)c1cccs1 (stereo not drawn),40µM*,.,.,6%,.,.
Cc1cc2ncn(C(=O)N3CCCCCC3)c2cc1C,?,15%,7.4µM*,1%,-1%,53%
COC(=O)c1cccc(Nc2c(-c3cc(Br)ccc3O)nc3nc[nH]n23)c1,-28%,.,.,3%,.,.
CS(=O)(=O)N(CC(=O)Nc1ccc2c(c1)OCO2)Cc1ccc(Cl)cc1,-3%,-1%,.,1%,0.28µM*,19%
c1ccc2c(NCC3CCCO3)nc(N3CCOCC3)nc2c1 (stereo not drawn),2%[57.1 µM],0%,11%,-1%,-16%,13%
